Inconclusive results are not listed. Active and inactive are the calls of the source. Unless noted, the call rests on the fitted dose curve; in most records, active means well fitted curve in the direction sought with a large enough effect; inconclusive means small, poorly fitted or top-dose-only effect, or another doubt; inactive means no such curve, though single readings can be large; an effect the other way counts as inactive or inconclusive.
Experiments:
[1] = target: Luciferin 4-monooxygenase (Photinus pyralis) (UniProt P08659); test: Biochemical firefly luciferase enzyme assay for NPC (AID 624030);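 further: purified P. pyralis luciferase at 10 nM with luciferin and ATP substrate; 0% = DMSO and -100% = full luciferase inhibition by PTC124 control; nearly all actives have a fitted effect of over 70% in size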
In short: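 Counter-screen for direct inhibition of the luciferase enzyme by approved-drug library compounds, run at 10 nM enzyme in 50 mM Tris acetate (final). Luminescence was read within 5 min of enzyme-buffer addition and normalized to PTC124 versus DMSO (0%).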

[2] = qHTS for Inhibitors of the Functional Ribonucleoprotein Complex (vRNP) of Lassa (LASV) Arenavirus: LASV Primary Screen - GLuc reporter signal (AID 1347082; calls by dose curve; tested in HEK293 reporter line; further: on the % scale 0 is the no-effect control and ±100 the full control effect; nearly all actives have a fitted effect of over 60% in size)
[3] = qHTS for Inhibitors of the Functional Ribonucleoprotein Complex (vRNP) of Lassa (LASV) Arenavirus: Viability assay - alamar blue signal for LASV Primary Screen (AID 1347083; calls by dose curve; tested in HEK293 reporter line; further: on the % scale 0 is the no-effect control and ±100 the full control effect; nearly all actives have a fitted effect of over 80% in size)
[4] = qHTS for Inhibitors of the Functional Ribonucleoprotein Complex (vRNP) of Lymphocytic Choriomeningitis Arenaviruses (LCMV): Viability assay - alamar blue signal for LCMV Primary Screen (AID 1347085; calls by dose curve; tested in HEK293 reporter line; further: on the % scale 0 is the no-effect control and ±100 the full control effect; nearly all actives have a fitted effect of over 80% in size)
[5] = target: Nucleoprotein (Lymphocytic choriomeningitis virus (strain Armstrong)) (UniProt P09992); test: qHTS for Inhibitors of the Functional Ribonucleoprotein Complex (vRNP) of Lymphocytic Choriomeningitis Arenaviruses (LCMV): LCMV Primary Screen - GLuc reporter signal (AID 1347086; calls by dose curve; further: on the % scale 0 is the no-effect control and ±100 the full control effect; nearly all actives have a fitted effect of over 70% in size)
astro = test: Drug repurposing screens with cells derived from glioblastoma tumor samples (AID 1345199); conditions: viability, ATP luminescence, 48 h; series mostly up to 45.9 µM; further: nearly all actives have a fitted effect of over 40% in size; further: potency means the concentration at half of the fitted maximal effect
In short: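 Four patient lines of CD133+ GBM neurospheres were screened at several concentrations; hits were retested in those lines plus three slower-growing GBM lines, using 48-hour treatment and ATP-based viability.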

[6] = P-glycoprotein substrates identified in KB-8-5-11 adenocarcinoma cell line, qHTS therapeutic library screen (AID 1346987); further: on the % scale 0 is the no-effect control and ±100 the full control effect; nearly all actives have a fitted effect of over 65% in size
In short: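 P-gp-mediated resistance screen: KB-8-5-11 cells treated 72 h with compounds in dose-response. CellTiter-Glo viability.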

Furin (Homo sapiens) = Furin (Homo sapiens) (UniProt P09958); test: Furin counterscreen qHTS for Zika virus inhibitors (AID 1347149);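 further: purified recombinant full-length human furin enzyme at 5 nM; fluorescence gain from furin cutting a BOC-RVRR-AMC peptide substrate over 15 min; top concentration of the series differs between compounds; plate controls were no-inhibitor control for no effect and no-enzyme control for full effect; nearly all actives have a fitted effect of over 70% in size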
In short: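 Fluorogenic cleavage of BOC-RVRR-AMC (2 microM final, Km ~15 µM) was monitored (ex 340, em 450 nm) at 37C after 15 min RT preincubation of 5 nM furin with compounds in HEPES pH 7.0 buffer with CaCl2 and Triton X-100. Percent inhibition was fitted to a 4-parameter Hill curve.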

[7] = Vero cells viability qHTS for Zika virus inhibitors (AID 1347167); further: on the % scale 0 is the no-effect control and ±100 the full control effect
In short: (§1)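 Counter-screen for cytotoxicity of hits from NS2B-NS3 protease qHTS. Overnight-attached cells (2.5 x 10^5 cells/mL, DMEM/4% FBS) were dosed in titration, incubated 24 to 48 hours, then assayed by CellTiter Glo.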

[8] = HepG2 cells viability qHTS for Zika virus inhibitors (AID 1347168); further: on the % scale 0 is the no-effect control and ±100 the full control effect
In short: as §1

[9] = Primary qHTS for Huh7 cytotoxicity: counterscreen for inhibitors of MERS-S pseudotyped particle cell entry (AID 1479147; calls by dose curve); conditions: outcome: dose series up to 57.1 µM unless noted
[10] = Primary qHTS for Vero E6 cytotoxicity: counterscreen for inhibitors of SARS-S pseudo-typed particle cell entry (AID 1479150; calls by dose curve); conditions: outcome: dose series up to 57.1 µM unless noted
[11] = Cytotoxicity counterscreen for inhibitors of SARS-CoV-2 cell entry (AID 1645845; calls by dose curve; further: nearly all actives have a fitted effect of over 50% in size)
In short: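 Expi293F/hACE2 cells seeded overnight; cpd pin-transferred in DMSO, 1 h preincubation, + media, 48 h 37 C 5% CO2; ATPLite 1step luminescence; normalized to cells and no cells.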

[12] = target: Glutathione peroxidase 1 (Homo sapiens) (UniProt P07203); test: Primary qHTS Assay for Inhibitors of Recombinant Selenoprotein Glutathione Peroxidase 1 (GPX1) (AID 1845191); further: on the % scale 0 is the no-effect control and ±100 the full control effect; nearly all actives have a fitted effect of over 65% in size
In short: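 Recombinant GPX1 (10 nM final) was preincubated with compound for 30 min at room temperature, then reacted with 1 mM GSH, 0.5 mM CHP, 0.5 mM NADPH and 100 nM glutathione reductase; NADPH fluorescence (340/450 nm) was read at 0 and 15 min.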

[13] = target: Phospholipid hydroperoxide glutathione peroxidase GPX4 (Homo sapiens) (UniProt P36969); test: Primary qHTS Assay for Inhibitors of Recombinant Selenoprotein Glutathione Peroxidase 4 (GPX4) (AID 1845192); further: nearly all actives have a fitted effect of over 65% in size
In short: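 GR-coupled readout: 100 nM GR, 1 mM GSH, 0.5 mM NADPH; NADPH fluorescence (ex 340/em 450 nm) read at t=0 and after 15 min RT. GPX4 200 nM, preincubated 30 min with compound; substrate 0.5 mM CHP.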

[14] = qHTS Assay for Identifying Gametocytocidal Compounds (AID 743244);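 further: on the % scale 0 is the no-effect control and ±100 the full control effect; actives lower the fluorescent signal which means gametocytes are killed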; conditions: P. falciparum 3D7 stage III-V gametocytes, alamarBlue, 72 h; max response: stronger effect = lower value
In short: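 Stage III-V P. falciparum 3D7 gametocytes, 20,000 per well, were exposed to compounds for 72 h at 37C, 5% CO2. AlamarBlue was then added for 24 h and viability was read as fluorescence at Ex 525/Em 598 nm.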

Sequence of Luciferin 4-monooxygenase (Photinus pyralis) (P08659 whole entry, looked up): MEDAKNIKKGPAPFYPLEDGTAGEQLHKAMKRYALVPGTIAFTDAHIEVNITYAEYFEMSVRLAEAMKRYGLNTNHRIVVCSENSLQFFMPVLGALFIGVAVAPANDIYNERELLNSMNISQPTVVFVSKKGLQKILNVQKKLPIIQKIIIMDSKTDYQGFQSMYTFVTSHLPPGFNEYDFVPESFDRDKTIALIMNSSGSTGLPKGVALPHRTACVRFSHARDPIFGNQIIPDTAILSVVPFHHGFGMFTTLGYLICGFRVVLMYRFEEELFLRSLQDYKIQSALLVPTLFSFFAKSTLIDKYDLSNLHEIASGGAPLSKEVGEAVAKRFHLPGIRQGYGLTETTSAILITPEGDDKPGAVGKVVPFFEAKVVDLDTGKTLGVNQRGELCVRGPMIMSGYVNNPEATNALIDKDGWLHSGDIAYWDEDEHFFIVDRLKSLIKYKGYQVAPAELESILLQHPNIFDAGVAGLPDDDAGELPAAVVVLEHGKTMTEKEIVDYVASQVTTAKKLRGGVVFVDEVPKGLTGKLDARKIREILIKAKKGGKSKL
Sequence of Nucleoprotein (Lymphocytic choriomeningitis virus (strain Armstrong)) (P09992 whole entry, looked up): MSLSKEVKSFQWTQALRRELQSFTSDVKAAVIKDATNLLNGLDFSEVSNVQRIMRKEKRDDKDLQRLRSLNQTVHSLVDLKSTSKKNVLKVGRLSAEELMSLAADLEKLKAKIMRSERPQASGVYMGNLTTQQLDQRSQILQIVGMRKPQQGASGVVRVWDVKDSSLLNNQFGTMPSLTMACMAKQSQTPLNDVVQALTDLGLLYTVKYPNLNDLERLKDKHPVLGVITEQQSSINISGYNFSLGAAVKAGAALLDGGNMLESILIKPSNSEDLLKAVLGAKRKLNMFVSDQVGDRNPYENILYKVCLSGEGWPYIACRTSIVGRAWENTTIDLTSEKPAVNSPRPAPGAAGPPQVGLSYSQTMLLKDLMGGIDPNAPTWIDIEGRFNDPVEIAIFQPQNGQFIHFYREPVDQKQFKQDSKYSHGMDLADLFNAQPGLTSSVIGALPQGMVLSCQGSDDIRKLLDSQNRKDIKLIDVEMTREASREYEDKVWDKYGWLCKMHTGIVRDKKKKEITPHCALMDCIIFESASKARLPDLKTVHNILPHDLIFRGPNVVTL
Sequence of Phospholipid hydroperoxide glutathione peroxidase GPX4 (Homo sapiens) (P36969 whole entry, looked up): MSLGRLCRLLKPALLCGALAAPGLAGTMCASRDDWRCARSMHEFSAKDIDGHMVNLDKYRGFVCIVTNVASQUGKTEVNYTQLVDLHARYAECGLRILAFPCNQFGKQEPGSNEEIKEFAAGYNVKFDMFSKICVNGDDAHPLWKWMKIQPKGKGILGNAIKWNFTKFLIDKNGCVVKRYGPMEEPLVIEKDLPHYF
Sequence of Furin (Homo sapiens) (P09958 whole entry, looked up): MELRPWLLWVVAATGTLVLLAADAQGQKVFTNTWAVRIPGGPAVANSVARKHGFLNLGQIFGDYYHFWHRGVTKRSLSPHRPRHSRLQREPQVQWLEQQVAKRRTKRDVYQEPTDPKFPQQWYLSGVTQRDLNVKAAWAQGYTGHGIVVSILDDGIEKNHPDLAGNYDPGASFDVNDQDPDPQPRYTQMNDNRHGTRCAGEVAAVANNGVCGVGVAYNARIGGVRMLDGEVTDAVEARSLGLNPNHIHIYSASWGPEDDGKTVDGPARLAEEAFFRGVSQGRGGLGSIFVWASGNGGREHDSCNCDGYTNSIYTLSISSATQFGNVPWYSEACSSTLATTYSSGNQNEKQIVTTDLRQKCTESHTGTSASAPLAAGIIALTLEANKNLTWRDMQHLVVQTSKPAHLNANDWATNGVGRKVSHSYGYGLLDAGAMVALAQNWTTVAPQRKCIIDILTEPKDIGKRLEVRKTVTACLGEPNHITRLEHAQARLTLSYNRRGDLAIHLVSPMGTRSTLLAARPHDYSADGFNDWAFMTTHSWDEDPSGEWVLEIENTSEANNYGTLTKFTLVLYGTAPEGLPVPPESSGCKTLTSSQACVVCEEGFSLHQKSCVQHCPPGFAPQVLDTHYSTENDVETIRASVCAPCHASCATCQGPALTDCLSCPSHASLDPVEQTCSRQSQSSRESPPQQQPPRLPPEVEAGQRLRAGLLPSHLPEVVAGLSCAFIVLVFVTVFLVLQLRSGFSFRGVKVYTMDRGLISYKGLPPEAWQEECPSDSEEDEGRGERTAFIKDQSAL
Sequence of Glutathione peroxidase 1 (Homo sapiens) (P07203 whole entry, looked up): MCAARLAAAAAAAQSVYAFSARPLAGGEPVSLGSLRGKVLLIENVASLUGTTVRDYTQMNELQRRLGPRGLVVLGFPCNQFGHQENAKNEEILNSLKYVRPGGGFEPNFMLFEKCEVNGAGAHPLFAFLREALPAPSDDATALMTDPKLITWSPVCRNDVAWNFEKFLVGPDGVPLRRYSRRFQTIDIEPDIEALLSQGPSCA

CCCCCc1cc(O)c2c(c1)OC(C)(C)c1ccc(C)cc1-2
inactive: Potency [1] | Potency [2] | Potency [3] | Potency [4] | Potency [5]
active: Potency (astro) 22.4 µM

COc1cccc2c1C1COC3C4CC(C(=O)O)C(C(C2)N13)N4C (stereo not given)
inactive: Potency [2]

Cc1ccc2c(c1)[C@]13CCCC[C@@H]1[C@H](C2)N(C)CC3
inactive: Potency [6] | Potency (Furin (Homo sapiens)) | Potency [7] | Potency [8] | outcome [9] | outcome [10] | Potency [11] | Potency [12] | Potency [13] | Potency (astro)

CCc1cc(OC)c(C[C@@H](C)N)cc1OC
inactive: max response [14] 0.694% | Potency [6] | Potency (astro)

From PubChem BioAssay (NCATS)
